± gives the standard deviation of the averaged measurements.
What was measured:
Conditions in all cases: concentration: 10 µM; 24 h
[1] = tested on: HCC1569; experiment: cell number relative to DMSO (% of DMSO); higher = more cells (less growth inhibition / toxicity)
Procedure, shortened: (§1)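 For HCC1569 and TDF cells, compounds at 10 µM were applied for 24 h at 37 °C in triplicate in 384-well plates. Cells were fixed in 3.7% formaldehyde, stained for H1.0 and with DAPI, and imaged at ×10 over six fields per well. The endpoint, H1.0 nuclear intensity or cell number, is shown as percent of the plate control using the median of replicates. Positional effects were smoothed for HCC1569 only.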

[2] = tested on: TDF; experiment: as above
Procedure, shortened: as §1

[3] = tested on: TDF; experiment: H1.0 immunofluorescence intensity relative to DMSO (% of DMSO); higher = stronger H1.0 induction, active = 120 or more
Procedure, shortened: as §1

[4] = tested on: HCC1569; experiment: H1.0 immunofluorescence intensity relative to DMSO (% of DMSO); higher = stronger H1.0 induction, active = 140 or more
Procedure, shortened: as §1
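Wherever H1.0 immunofluorescence intensity relative to DMSO is given: TDF is a line of transformed human dermal fibroblasts of mesenchymal origin.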
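Wherever cell number relative to DMSO is given: TDF denotes transformed human dermal fibroblasts of mesenchymal origin.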

Row | Compound | cell number [1] | cell number [2] | H1.0 immunofluorescence intensity [3] | H1.0 immunofluorescence intensity [4]
1 | CCCCCCCCOC(=O)C=Cc1ccc(O)c(O)c1 [n-Octyl caffeate] | 54.1 | 78.8 | 93.6 (inactive) | 120 (inactive)
2 | Cl.N[C@@H](CCC(=O)O)C(=O)O [L-Glutamic acid hydrochloride] | 103 | 114 | 90.1 (inactive) | 91.5 (inactive)
3 | COc1cc(C=C(C#N)C(=O)c2ccc(O)c(O)c2)cc(I)c1O [I-OMe-Tyrphostin AG 538] | 97.2 | 102 | 102 (inactive) | 106 (inactive)
4 | CCN1CCCC1CNC(=O)c1c(O)c(Cl)cc(Cl)c1OC (stereo not drawn) [S(-)-Raclopride] | 102 | 97.5 | 95.7 (inactive) | 104 (inactive)
5 | O=C(NCCNCC(O)COc1ccc(O)cc1)N1CCOCC1.O=C(O)C=CC(=O)O (stereo unspecified) [Xamoterol hemifumarate] | 104 | 98.5 | 88.7 (inactive) | 109 (inactive)
6 | COc1ccccc1N1CCN(CCCCNC(=O)c2ccc3ccccc3c2)CC1 [N-{4-[4-(2-methoxyphenyl)-1-piperazinyl]butyl}-2-naphthamide] | 96.6 | 98.1 | 96.7 (inactive) | 114 (inactive)
7 | CCCCCC(O)C=CC=CC=CC(O)CC=CCCCC(=O)O [8(R),15(S)-DIHETE all trans] | 102 | 107 | 91.4 (inactive) | 98.4 (inactive)
8 | CCCCCCCCC=CCCCCCCCCCC(=O)O [11(E)-Eicosenoic acid] | 102 | 101 | 101 (inactive) | 102 (inactive)
9 | C[C@H]1C[C@H]2[C@@H]3CCC4=CC(=O)C=C[C@]4(C)[C@@]3(F)[C@@H](O)C[C@]2(C)[C@@]1(O)C(=O)COP(=O)([O-])[O-].[Na+].[Na+] | 97.2 | 106 | 83.8 (inactive) | 111 (inactive)
10 | CCCCC(C)(C)C(O)C=CC1C(O)CC(=O)C1CC=CCCCC(=O)O (stereo unspecified) [16,16-Dimethyl-prostaglandin E2] | 100 | 110 | 94.7 (inactive) | 109 (inactive)
11 | CN(C)c1ccc(O)c2c1CC1CC3C(N(C)C)C(=O)C(C(N)=O)=C(O)C3(O)C(=O)C1=C2O.Cl (stereo unspecified) [Minocycline hydrochloride] | 99 | 109 | 99.7 (inactive) | 100 (inactive)
12 | O=P(O)(O)C(O)(Cc1cccnc1)P(=O)(O)O [Risedronic acid] | 110 | 103 | 100 (inactive) | 99.9 (inactive)
13 | CC(C=CC1=C(C)CCCC1(C)C)=CC=CC(C)=CC(=O)O [9-cis Retinoic acid] | 105 ± 4.8 | 106 ± 5.2 | 87.8 (inactive) | 116 (inactive)
14 | CN1CCN(c2c(F)cc3c(=O)c(C(=O)O)cn(CCF)c3c2F)CC1 [Fleroxacin] | 101 | 87.2 | 102 (inactive) | 112 (inactive)
15 | CCCCCC=CCC=CCC=CCC=CCCCC(=O)OC(COCCCCCCCCCCCCCCCC)COP(=O)([O-])OCC[N+](C)(C)C (stereo unspecified) [Arachidonyl-PAF] | 98 | 100 | 93 (inactive) | 93.4 (inactive)
16 | O=C(O)C(=S)Cc1ccc(I)cc1 [(2Z)-3-(4-iodophenyl)-2-sulfanyl-2-propenoic acid] | 106 | 104 | 95.6 (inactive) | 94.8 (inactive)
17 | Nc1ccc(S(=O)(=O)Nc2ncccn2)cc1 [Sulfadiazine] | 101 | 108 | 95.6 (inactive) | 96.7 (inactive)
18 | CC(C)C[C@H](NC(=O)C(O)[C@H](N)Cc1ccc([N+](=O)[O-])cc1)C(=O)O.Cl (stereo partly specified) | 104 | 104 | 95.3 (inactive) | 93.9 (inactive)
19 | CNC(=O)C1OC(n2cnc3c(N)ncnc32)C(O)C1O (stereo unspecified) [5'-N-Methyl carboxamidoadenosine] | 110 | 110 | 104 (inactive) | 98.9 (inactive)
20 | CCn1cc(C(=O)O)c(=O)c2ccc(C)nc21 [Nalidixic acid] | 102 | 98.7 | 91.1 (inactive) | 86.1 (inactive)
21 | c1cc(-c2cnn3cc(-c4ccc(OCCN5CCCCC5)cc4)cnc23)ccn1 [AMPK Inhibitor,                  Compound C] | 102 | 102 | 85.8 (inactive) | 106 (inactive)
22 | CC1(C)SC2C(NC(=O)C(N)c3ccc(O)cc3)C(=O)N2C1C(=O)O (stereo unspecified) [Amoxicillin] | 107 | 103 | 105 (inactive) | 104 (inactive)
23 | CN(C)CC(=O)Nc1ccc2[nH]c(=O)c3ccccc3c2c1.Cl.O | 101 | 99.1 | 97.4 (inactive) | 91.3 (inactive)
24 | COc1ccccc1N1CCN(CCN(C(=O)c2ccc(F)cc2)c2ccccn2)CC1.Cl.Cl [p-MPPF dihydrochloride] | 99.7 | 109 | 89.7 (inactive) | 87.2 (inactive)
